Assay results taken from PubChem BioAssay (Tox21).
Where “and” joins values, the source holds several entries; their conditions need not be identical. Equal values may be shown once. Records with an inconclusive call do not appear. A call without a number means that no potency is given here. The source holds several records for some structures; these can differ, active in one and inactive in another. Calls of active or inactive are those of the source. The call rests on the fitted dose curve; in most records, active means well fitted activation curve with a large enough effect in the repeat runs; inconclusive means weak or mixed curves; inactive means flat fitted curve, though single readings scatter.

Assay: A CellTox Green Cytotoxicity Assay to monitor cytotoxicity in HepG2 cells - 24 hour (AID 1224878); further: nearly all actives have a fitted effect of over 45% in size
Settings: CellTox Green fluorescence; series mostly up to 76.8 µM; cytotoxicity: at the top concentration
Source text: National Center for Advancing Translational Sciences [NCATS]
NIH Chemical Genomics Center [NCGC]
U.S. Environmental Protection Agency [EPA]
National Institutes of Environmental Health Sciences [NIEHS]
National Toxicology Program [NTP]
Cell-based models are critical for drug discovery. Determining the natural cytotoxic effects resulting from test compounds is an essential research activity. A CellTox Green Cytotoxicity Assay to monitor cytotoxicity in real time of continues cell culture during 40 hours of the compound treatment was used to screen Tox21 10K library compounds in HepG2 cells. CellTox Green Cytotoxicity Assay is a nonlytic, homogeneous, biofluorescent method to measure cytotoxicity in cell culture after experimental manipulation. The assay system uses a proprietary asymmetric cyanine dye that is excluded from viable cells but preferentially stains the dead cell's DNA. […] Viable cells produce no appreciable increases in fluorescence. Therefore, the fluorescence signal produced by the binding interaction with dead cell DNA is proportional to cytotoxicity.
The mixture of HepG2 cell suspension and reagents were dispensed at 600cells/6 ul/well in 1536-well tissue culture treated black solid bottom plates using a Multidrop dispenser. After the assay plates were incubated at a 37 C/5% CO2 incubator for 5 hours, 23 nL of compounds dissolved in DMSO, positive and negative controls was transferred to the assay plate by a pintool work station. The plates were incubated at 37 C for 40 hours. The fluorescence intensity were measured at 0h, 8h, 16h, 24h, 32h and 40h time points using ViewLux plate reader during compound treatment.
Potency means the concentration at half of the fitted maximal effect.

Compound	Potency	cytotoxicity
C[C@]12CCC(=O)C=C1CC[C@@H]1[C@@H]2C(=O)C[C@@]2(C)[C@H]1CC[C@]2(O)C(=O)CO	inactive	
c1ccc2cc(Nc3ccc(Nc4ccc5ccccc5c4)cc3)ccc2c1	inactive	
CC1=CCC(C(C)(C)O)CC1 (stereo not given)	inactive and 21.9 µM (active)	
OCCO	inactive	
CCCCC/C=C/C=C/C=O		24.6% (inactive)
OC[C@H]1O[C@@H]2O[C@H]3[C@H](O)[C@@H](O)[C@@H](O[C@H]4[C@H](O)[C@@H](O)[C@@H](O[C@H]5[C@H](O)[C@@H](O)[C@@H](O[C@H]6[C@H](O)[C@@H](O)[C@@H](O[C@H]7[C@H](O)[C@@H](O)[C@@H](O[C@H]8[C@H](O)[C@@H](O)[C@@H](O[C@H]1[C@H](O)[C@H]2O)O[C@@H]8CO)O[C@@H]7CO)O[C@@H]6CO)O[C@@H]5CO)O[C@@H]4CO)O[C@@H]3CO	inactive	
Nc1ncnc2nc[nH]c12		6.86% [at 35.3 µM] (inactive)
CCCCc1oc2ccccc2c1C(=O)c1cc(I)c(OCCN(CC)CC)c(I)c1	39.2 µM (active)	
C/C=C/C(=O)O	inactive	
O=[N+]([O-])c1ccc2c(c1)Cc1ccccc1-2	inactive	
c1ccc2c(c1)Oc1ccccc1S2		1.21% (inactive)
CC(C)=CCCC(C)CCO (stereo not given)	inactive	
COC(=O)CCC(=O)OC	inactive	
O=C=Nc1ccc(Cc2ccc(N=C=O)cc2)cc1	inactive	
NC=O	inactive	
COC(=O)C1=C(C)NC(C)=C(C(=O)OCCN(C)Cc2ccccc2)C1c1cccc([N+](=O)[O-])c1 (stereo not given)	48.7 µM (active) and inactive	
CCOC(=O)C(C#N)=C(c1ccccc1)c1ccccc1	inactive	
O=Cc1ccccc1O	inactive	
Cc1[nH]c(=O)c(C#N)cc1-c1ccncc1		15.6% [at 35.3 µM] (inactive)
COc1ccccc1/C=C/C=O	inactive	

Compound	Potency	cytotoxicity
c1ccc2c(c1)c1cccc3ccc4cccc2c4c31	inactive	
Nc1ccccc1N	56.2 µM (active) and inactive	
CC(=O)O[C@]1(C(C)=O)CC[C@H]2[C@@H]3C=C(Cl)C4=CC(=O)[C@@H]5C[C@@H]5[C@]4(C)[C@H]3CC[C@@]21C	inactive	
CC(C)(C)NC(=O)[C@H]1CC[C@H]2[C@@H]3CC[C@H]4NC(=O)C=C[C@]4(C)[C@H]3CC[C@]12C	inactive	
Cc1cccc(N(C)C(=S)Oc2ccc3ccccc3c2)c1	inactive	
CCC(C)CO (stereo not given)	inactive and 43.6 µM (active)	
C[C@]12CC[C@H]3[C@@H](CCC4=CC(=O)CC[C@@]43C)[C@@H]1CC[C@@H]2C(=O)CO		-14.3% [at 35.3 µM] (inactive)
CC(C)OC(=O)C(C)(C)Oc1ccc(C(=O)c2ccc(Cl)cc2)cc1	inactive	
O=C(c1ccccc1)c1ccccc1O		6.52% (inactive)
CN(C)C(=N)N=C(N)N	inactive	
O=C(OCc1ccccc1)c1ccccc1O	inactive	
COC(C)COC(C)COC(C)CO (stereo not given)	inactive	
CC(=O)Oc1ccccc1C(=O)Nc1ncc([N+](=O)[O-])s1	inactive	
CCC(C)(O)CCCC(C)C (stereo not given)	inactive	
O=C(/C=C/c1ccccc1)OCc1ccccc1	inactive	
OC(CCl)CCl	inactive	
O=C(c1ccccc1)c1ccc(O)cc1O	inactive and 38.9 µM (active)	
CCCCC(CC)COC(=O)c1ccc(N(C)C)cc1 (stereo not given)	inactive	
CCCCC(CC)COCC1CO1 (stereo not given)	inactive	
COc1cc([C@@H]2c3cc4c(cc3[C@H](O)[C@H]3COC(=O)[C@H]23)OCO4)cc(OC)c1OC		2.55% [at 35.3 µM] (inactive)
